Measurements taken from PubChem BioAssay (NCATS).
Records with an inconclusive call do not appear. The source made the active and inactive calls. Unless noted, the call rests on the fitted dose curve; in most records, active means well fitted curve in either direction with a large enough effect (not every such curve was filed as active); inconclusive means small, poorly fitted or top-dose-only effect, or another doubt; inactive means flat fitted curve, though single readings scatter.

Assays:
[1] = molecular target: Lysosomal acid glucosylceramidase (Homo sapiens) (UniProt P04062); test: Glucocerebrosidase-p2 (AID 348; in the data active means potency below about 10 µM; further: potency means the concentration at half of the fitted maximal effect); details: purified GBA, blue fluorogenic substrate, 40 min
Method in brief: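 Normal human glucocerebrosidase (0.2 nM) with blue fluorogenic substrate (80 uM final) in citrate/phosphate pH 5.9 with 10mM sodium taurocholate, 0.01% tween-20; 40 min RT, NaOH/glycine stop; fluorescence Ex 365/Em 440; AC50 from a titration from 0.6 nM upwards.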

[2] = AP1 Signaling Pathway (AID 357); details: ME-180 AP-1-bla reporter, EGF-induced, beta-lactamase ratio, 5 h; at 7.69 µM (top of the series) unless noted;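 further: ME-180 reporter cells stimulated with EGF at its EC50 level; on the % scale 0 is the no-effect control and ±100 the full control effect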
Method in brief: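 Modulation of EGF-driven AP-1 transcription was assessed with a beta-lactamase reporter in ME-180 cells. Compound and EC50 EGF were co-incubated 5 hours at 37 °C before 2.5-hour CCF4 loading at room temperature and dual-emission reading.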

[3] = NFAT Signaling Pathway (AID 444); details: Jurkat NFAT-bla M1, carbachol, beta-lactamase ratio, 5 h; at 7.69 µM (top of the series) unless noted;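 further: carbachol stimulus at about its EC50 of 1 µM final; on the % scale 0 is the no-effect control and ±100 the full control effect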
Method in brief: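 Jurkat cells with NFAT-driven β-lactamase reporter and co-expressed M1 receptor, stimulated with carbachol (final 1 uM, ~EC50), compound titration, 5 h at 37 °C. CCF4 loaded 1 h at RT; 460/530 nm ratio gave %activity and AC50.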

[4] = Stat Signaling Pathway (AID 446); details: ME-180 SIE beta-lactamase reporter, IL-6 stimulated, 5 h; at 7.69 µM (top of the series) unless noted;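 further: ME-180 cervical cancer cells given 40 pM IL-6 alongside compound; SIE-controlled beta-lactamase reporter measured as 460/530 nm FRET emission ratio; on the % scale 0 is the no-effect control and ±100 the full control effect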
Method in brief: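 FRET read-out (405 nm excitation, 460/530 nm emission) of a beta-lactamase reporter under a STAT-inducible element in ME-180 cervical carcinoma cells. Cells with compound receive 40 pM IL-6 for 5 h. Values are normalised to AC90 stimulation and AC90 JAK-inhibitor controls.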

[5] = molecular target: Glucocorticoid receptor (Homo sapiens) (UniProt P04150); test: GR-EFC Redistribution (AID 451; calls by dose curve; further: potency means the concentration at half of the fitted maximal effect); details: CHO-K1 GR-EFC translocation, beta-gal luminescence, 2 h
Method in brief: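 CHO-K1 cells expressing nuclear EA and GR-ED fragments of b-gal; compounds titrated up to 46 uM final, 2 h at 37 C. GR nuclear translocation read as complemented b-gal luminescence after 1 h RT detection.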

[6] = molecular target: Mitogen-activated protein kinase 10 (Mus musculus) (UniProt Q61831); test: JNK3 AlphaScreen Assay (AID 530); details: JNK3 lysate, c-Jun phosphorylation; series mostly up to 57.1 µM;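 further: kinase came from lysate of stimulated human HepG2 cells; signal reports phosphorylation of biotinylated GST-cJun 1-79 at Ser73 with 10 µM ATP; on the % scale 0 is the no-effect control and ±100 the full control effect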
Method in brief: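 HepG2 lysate (IL-1b/TNFa pre-activated) + biotin-GST-cJun 1-79 + anti-pSer73 cJun; cpd titration, 15 min RT; ATP 10 uM start; Tris pH 7.6, MgCl2, DTT, vanadate; beads in EDTA buffer; AlphaScreen.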

[7] = molecular target: 3',5'-cyclic-AMP phosphodiesterase 4B (Homo sapiens) (UniProt Q07343); test: qHTS Assay for Inhibitors of PDE-IV (AID 607; active means well fitted activation curve with a large enough effect in the main read-out, with a control signal flat, not every such curve was filed as active; further: % of control where 0% means no effect); details: HEK293 ACTOne CNG channel cells, membrane potential fluorescence; series mostly up to 22.9 µM
Method in brief: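 Cell-based read-out of cAMP via a modified cyclic nucleotide-gated channel and membrane potential dye (535/590 nm) in HEK293 cells expressing PDE4 endogenously. Compounds tested up to 22.9 uM final; 100 uM RO 20-1724 reference.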

[8] = molecular target: Cytochrome P450 3A4 (Homo sapiens) (UniProt P08684); test: qHTS Assay for Activators of Cytochrome P450 3A4 (AID 885; active means well fitted curve in the direction sought with a large enough effect; an effect the other way counts as inactive or inconclusive; further: nearly all actives have a fitted effect of over 65% in size); details: recombinant CYP3A4, Luciferin-PPXE luminescence, 60 min; series mostly up to 57.1 µM
Method in brief: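 Luminescent readout of luciferin formed from 25 uM Luciferin-PPXE (KM level) by 20 nM CYP3A4 in 200 mM KPO4, with 60 min NADPH-driven reaction at room temperature after 10 min compound exposure. Ketoconazole (57 uM) defined 100% inhibition.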

[9] = qHTS Assay for Lipid Storage Modulators (AID 1519; calls by dose curve); details: Drosophila S3 cells, BODIPY lipid droplet/cell ratio, laser cytometry, cells loaded with oleic acid; for activity change, negative = inhibition: at 57.5 µM (top of the series)
Method in brief: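 Cells seeded at 5,000 per well were treated with compounds over a concentration series and loaded with oleic acid (400 uM, as added). Lipid droplet fluorescence (488 nm excitation, 500-530 nm channel) was read by laser-scanning cytometry and normalized to 20 uM Triacsin C.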

[10] = Primary qHTS for small molecule stabilizers of the endoplasmic reticulum resident proteome: Secreted ER Calcium Modulated Protein (SERCaMP) assay (AID 1508630; active means well fitted curve in the direction sought with a large enough effect; an effect the other way counts as inactive or inconclusive; further: on the % scale 0 is the no-effect control and ±100 the full control effect); details: SH-SY5Y GLuc-SERCaMP (Gaussia luciferase released on ER calcium loss) secretion, thapsigargin, luminescence; series mostly up to 38.4 µM
Method in brief: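 The SH-SY5Y reporter protocol was run at 3 concentrations up to 38.3 uM (primary) or 11 concentrations (follow-up): 16 h compound, 100 nM thapsigargin for 4 h, then extracellular luciferase luminescence.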

[11] = qHTS Assay for Identification of Small Molecule Agonists for Hypoxia Response Element Signaling Pathway (AID 914; active means well fitted activation curve with a large enough effect in the signal ratio, with a control signal flat, not every such curve was filed as active; the % refers to the signal ratio; further: potency means the concentration at half of the fitted maximal effect; on activation: % of control where 0% means no effect); details: ME-180 (cervical carcinoma) HRE-bla reporter, beta-lactamase ratio, CoCl2, 17 h; activation: stronger effect = higher value
Method in brief: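 Cells were plated overnight, pin-dosed with compound in a titration series, co-stimulated with EC50 CoCl2 and incubated 17 hours at 37 degrees Celsius. CCF4 substrate was then loaded, and AC50 values came from the 460nm/530nm ratio.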

[12] = molecular target: Glucocorticoid receptor (Homo sapiens) (UniProt P04150); test: GR-GFP Redistribution (AID 450;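 active means compounds whose dose series gives a full or clear partial fitted curve of increased nuclear translocation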; further: potency means the concentration at half of the fitted maximal effect); details: U2OS GR-GFP nuclear translocation, laser cytometry, 2 h
[13] = molecular target: Cytochrome P450 2C9 (Homo sapiens) (UniProt P11712); test: qHTS Assay for Inhibitors and Substrates of Cytochrome P450 2C9 (AID 883; active means well fitted curve in the direction sought with a large enough effect; an effect the other way counts as inactive or inconclusive; further: on the % scale 0 is the no-effect control and ±100 the full control effect; nearly all actives have a fitted effect of over 60% in size); details: recombinant CYP2C9, luciferin-H luminescence, 60 min; series mostly up to 57.1 µM
Method in brief: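 Signal: luciferase luminescence reporting luciferin produced by CYP2C9. Conditions: 10nM enzyme, Luciferin-H 100uM at KM, 25mM KPO4, 37C, 60 min NADPH-driven reaction. Reference: 57uM sulphaphenazole as 100% inhibition.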

[14] = molecular target: Cytochrome P450 2D6 (Homo sapiens) (UniProt P10635); test: qHTS Assay for Inhibitors and Substrates of Cytochrome P450 2D6 (AID 891; active means well fitted curve in the direction sought with a large enough effect; an effect the other way counts as inactive or inconclusive; further: potency means the concentration at half of the fitted maximal effect; nearly all actives have a fitted effect of over 60% in size); details: recombinant CYP2D6, luciferin-ME EGE luminescence; series mostly up to 57.1 µM
Method in brief: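 Luminescent read-out of luciferin formed by 5 nM human CYP2D6 demethylating 30 uM Luciferin-ME EGE (Km level) over 60 min at room temperature after NADPH regeneration addition. Data normalized to full inhibition by 1.43 uM quinidine.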

[15] = measured here: cell count channel max response
[16] = measured here: lipid channel max response

Sequence of 3',5'-cyclic-AMP phosphodiesterase 4B (Homo sapiens) (Q07343 whole entry, looked up): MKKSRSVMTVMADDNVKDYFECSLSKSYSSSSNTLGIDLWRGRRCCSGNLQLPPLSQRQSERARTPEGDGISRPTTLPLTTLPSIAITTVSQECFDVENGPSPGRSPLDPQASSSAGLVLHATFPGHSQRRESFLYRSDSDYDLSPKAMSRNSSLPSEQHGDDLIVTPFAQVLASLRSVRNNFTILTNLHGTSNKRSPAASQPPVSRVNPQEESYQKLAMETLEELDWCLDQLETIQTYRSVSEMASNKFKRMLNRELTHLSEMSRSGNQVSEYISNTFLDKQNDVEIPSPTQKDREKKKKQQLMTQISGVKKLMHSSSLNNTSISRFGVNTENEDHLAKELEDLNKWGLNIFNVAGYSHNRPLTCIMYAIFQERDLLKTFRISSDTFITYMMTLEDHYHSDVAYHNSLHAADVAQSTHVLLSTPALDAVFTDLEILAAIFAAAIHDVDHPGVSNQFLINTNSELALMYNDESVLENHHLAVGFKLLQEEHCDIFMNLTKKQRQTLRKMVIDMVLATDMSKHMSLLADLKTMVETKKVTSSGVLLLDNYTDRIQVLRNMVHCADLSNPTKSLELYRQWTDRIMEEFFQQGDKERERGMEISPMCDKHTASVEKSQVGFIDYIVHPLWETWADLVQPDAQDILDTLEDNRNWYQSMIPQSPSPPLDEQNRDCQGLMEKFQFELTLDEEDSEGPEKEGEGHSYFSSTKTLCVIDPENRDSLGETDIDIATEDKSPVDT
Sequence of Glucocorticoid receptor (Homo sapiens) (P04150 whole entry, looked up, the tested form may be a part): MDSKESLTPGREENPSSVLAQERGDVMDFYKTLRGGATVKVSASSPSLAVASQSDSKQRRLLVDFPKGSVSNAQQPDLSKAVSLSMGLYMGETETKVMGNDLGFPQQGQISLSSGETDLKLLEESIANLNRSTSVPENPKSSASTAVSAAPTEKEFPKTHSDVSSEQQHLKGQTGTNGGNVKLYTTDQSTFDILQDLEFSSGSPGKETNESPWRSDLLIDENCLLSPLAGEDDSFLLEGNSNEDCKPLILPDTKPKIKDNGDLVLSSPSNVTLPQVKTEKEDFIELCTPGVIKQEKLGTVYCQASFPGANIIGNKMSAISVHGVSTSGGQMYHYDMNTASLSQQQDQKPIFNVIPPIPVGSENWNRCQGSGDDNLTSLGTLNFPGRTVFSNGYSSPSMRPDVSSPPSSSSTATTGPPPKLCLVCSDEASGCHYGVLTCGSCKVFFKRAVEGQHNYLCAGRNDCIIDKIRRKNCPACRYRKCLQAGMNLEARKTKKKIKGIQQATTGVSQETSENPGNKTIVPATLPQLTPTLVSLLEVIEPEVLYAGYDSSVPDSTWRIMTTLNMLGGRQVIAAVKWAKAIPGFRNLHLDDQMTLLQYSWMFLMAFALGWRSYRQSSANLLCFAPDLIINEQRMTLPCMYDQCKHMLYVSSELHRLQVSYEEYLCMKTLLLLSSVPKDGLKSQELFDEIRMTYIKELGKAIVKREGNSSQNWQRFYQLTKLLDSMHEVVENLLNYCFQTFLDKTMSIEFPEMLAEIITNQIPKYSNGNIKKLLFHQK
Sequence of Lysosomal acid glucosylceramidase (Homo sapiens) (P04062 whole entry, looked up): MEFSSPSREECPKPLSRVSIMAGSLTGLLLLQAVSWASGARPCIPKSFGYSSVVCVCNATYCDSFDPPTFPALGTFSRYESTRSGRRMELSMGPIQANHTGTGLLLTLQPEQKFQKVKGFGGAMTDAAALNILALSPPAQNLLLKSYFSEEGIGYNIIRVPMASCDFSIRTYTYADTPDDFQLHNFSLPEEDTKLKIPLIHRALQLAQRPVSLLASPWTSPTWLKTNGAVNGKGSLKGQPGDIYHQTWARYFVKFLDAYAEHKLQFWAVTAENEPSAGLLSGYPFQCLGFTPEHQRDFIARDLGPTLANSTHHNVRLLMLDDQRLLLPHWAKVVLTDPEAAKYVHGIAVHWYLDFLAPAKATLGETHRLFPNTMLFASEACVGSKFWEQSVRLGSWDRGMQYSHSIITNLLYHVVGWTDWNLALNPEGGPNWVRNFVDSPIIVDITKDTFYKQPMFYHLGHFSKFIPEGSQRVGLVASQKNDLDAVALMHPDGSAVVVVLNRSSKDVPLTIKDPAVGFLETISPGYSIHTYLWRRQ
Sequence of Cytochrome P450 2D6 (Homo sapiens) (P10635 whole entry, looked up): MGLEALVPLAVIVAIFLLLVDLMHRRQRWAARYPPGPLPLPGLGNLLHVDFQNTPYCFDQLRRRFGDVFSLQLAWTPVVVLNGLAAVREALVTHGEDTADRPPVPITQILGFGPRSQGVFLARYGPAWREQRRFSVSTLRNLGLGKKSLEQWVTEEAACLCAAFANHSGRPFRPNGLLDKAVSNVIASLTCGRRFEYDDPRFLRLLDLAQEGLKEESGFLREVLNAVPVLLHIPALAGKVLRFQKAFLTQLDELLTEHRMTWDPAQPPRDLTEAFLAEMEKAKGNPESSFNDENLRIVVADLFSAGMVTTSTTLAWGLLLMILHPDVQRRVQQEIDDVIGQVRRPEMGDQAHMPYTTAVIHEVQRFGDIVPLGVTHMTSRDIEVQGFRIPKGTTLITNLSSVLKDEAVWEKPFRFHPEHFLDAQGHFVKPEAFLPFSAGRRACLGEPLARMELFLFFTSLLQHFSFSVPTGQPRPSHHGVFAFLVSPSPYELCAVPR
Sequence of Cytochrome P450 2C9 (Homo sapiens) (P11712 whole entry, looked up): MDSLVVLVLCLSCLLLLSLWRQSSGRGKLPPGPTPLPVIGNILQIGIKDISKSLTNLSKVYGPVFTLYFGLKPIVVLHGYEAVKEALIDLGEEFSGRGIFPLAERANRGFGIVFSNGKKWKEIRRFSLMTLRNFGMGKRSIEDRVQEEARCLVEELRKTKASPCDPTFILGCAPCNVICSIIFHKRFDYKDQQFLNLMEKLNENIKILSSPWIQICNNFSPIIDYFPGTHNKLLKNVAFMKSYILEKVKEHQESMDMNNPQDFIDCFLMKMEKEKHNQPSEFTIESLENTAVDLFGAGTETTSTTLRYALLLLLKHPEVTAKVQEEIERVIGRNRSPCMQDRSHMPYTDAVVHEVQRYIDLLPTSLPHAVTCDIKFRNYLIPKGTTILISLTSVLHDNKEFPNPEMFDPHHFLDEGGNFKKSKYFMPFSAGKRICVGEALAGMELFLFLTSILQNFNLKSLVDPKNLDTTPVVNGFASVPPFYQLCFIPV
Sequence of Cytochrome P450 3A4 (Homo sapiens) (P08684 whole entry, looked up): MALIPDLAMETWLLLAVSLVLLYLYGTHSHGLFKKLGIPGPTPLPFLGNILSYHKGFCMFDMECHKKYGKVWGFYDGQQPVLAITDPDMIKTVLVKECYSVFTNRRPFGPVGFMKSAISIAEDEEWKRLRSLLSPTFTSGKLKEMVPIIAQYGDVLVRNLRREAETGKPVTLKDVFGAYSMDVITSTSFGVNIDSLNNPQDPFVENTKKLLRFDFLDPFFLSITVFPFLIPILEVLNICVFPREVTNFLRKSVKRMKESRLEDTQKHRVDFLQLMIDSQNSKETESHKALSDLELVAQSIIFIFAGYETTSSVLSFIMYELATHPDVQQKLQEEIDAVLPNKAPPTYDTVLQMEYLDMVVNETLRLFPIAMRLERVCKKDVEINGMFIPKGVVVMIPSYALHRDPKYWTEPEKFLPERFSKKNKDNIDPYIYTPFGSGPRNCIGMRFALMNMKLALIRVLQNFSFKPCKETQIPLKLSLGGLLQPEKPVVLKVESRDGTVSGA

O=S(=O)(c1ccccc1)N1CCC2(CCN(c3ccc(-c4ccccc4)cc3)CC2)CC1
Potency [1]: > 11.4 µM (inactive) | activity change, negative = inhibition [2]: 1.76% (inactive) | activity change, negative = inhibition [3]: 11.9% (inactive) | activity, negative = inhibition [4]: -10.3% (inactive) | Potency [5]: > 46 µM (inactive) | Potency [6]: inactive | Potency [7]: inactive | Potency [8]: inactive | activity change, negative = inhibition [9]: 5.32% (inactive) | max response [9, 15]: 18.6% | max response [9, 16]: 22.9% | outcome [10]: inactive

CS(=O)(=O)N1CCC2(CCCN(c3cccc(-c4ccccc4)c3)C2)CC1
Potency [1]: > 11.4 µM (inactive) | activity change, negative = inhibition [2]: -13.4% (inactive) | activity change, negative = inhibition [3]: 0.269% (inactive) | activity, negative = inhibition [4]: -0.955% (inactive) | Potency [5]: > 46 µM (inactive) | Potency [6]: inactive | Potency [7]: inactive | activation [11]: -18.3% (inactive) | activity change, negative = inhibition [9]: -12% (inactive) | max response [9, 15]: 12.1% | max response [9, 16]: -3.01% | outcome [10]: inactive

COc1ccc(Oc2ncc3nc(-c4cn(C)c5ccccc45)c(=O)n(CCC#N)c3n2)cc1
Potency [1]: > 11.4 µM (inactive) | activity change, negative = inhibition [2]: -1.79% (inactive) | activity change, negative = inhibition [3]: -2.24% (inactive) | Potency [12]: > 9.22 µM (inactive) | Potency [5]: > 46 µM (inactive) | Potency [6]: inactive | Potency [7]: inactive | Potency [13]: inactive | Potency [11]: 3.16 µM (active) | activity change, negative = inhibition [9]: -4.32% (inactive) | max response [9, 15]: 27.8% | max response [9, 16]: 26.1% | outcome [10]: inactive

COc1ccc(NC(=O)N2CCCC3(CCN(C(C)=O)CC3)C2)cc1
Potency [1]: > 11.4 µM (inactive) | activity change, negative = inhibition [2]: -2.44% (inactive) | activity change, negative = inhibition [3]: 11.5% (inactive) | activity, negative = inhibition [4]: -0.377% (inactive) | Potency [5]: > 46 µM (inactive) | Potency [6]: inactive | Potency [7]: inactive | activity change, negative = inhibition [9]: 5.88% (inactive) | max response [9, 15]: 10.9% | max response [9, 16]: 18.6% | outcome [10]: inactive

COCC(=O)N1CCC2(CCN(Cc3nccs3)CC2)CC1
Potency [1]: > 11.4 µM (inactive) | activity change, negative = inhibition [2]: 0.0953% (inactive) | activity change, negative = inhibition [3]: -2.93% (inactive) | activity, negative = inhibition [4]: 10% (inactive) | Potency [5]: > 46 µM (inactive) | Potency [6]: inactive | Potency [7]: inactive | activation [11]: 14.8% (inactive) | activity change, negative = inhibition [9]: 2.2% (inactive) | max response [9, 15]: 9.94% | max response [9, 16]: 16.3% | outcome [10]: inactive

CC(C)NC(=O)N1CC2(CCN(C(=O)c3cc(C(F)(F)F)cc(C(F)(F)F)c3)CC2)C1
Potency [1]: > 11.4 µM (inactive) | activity change, negative = inhibition [2]: -16.3% (inactive) | activity change, negative = inhibition [3]: 6.43% (inactive) | activity, negative = inhibition [4]: -11.9% (inactive) | Potency [5]: > 46 µM (inactive) | Potency [6]: inactive | Potency [7]: inactive | Potency [14]: 0.251 µM (active) | activity change, negative = inhibition [9]: 0.828% (inactive) | max response [9, 15]: 11% | max response [9, 16]: 13.7% | outcome [10]: inactive

COc1ccc(NC(=O)N2CC3(CCNCC3)C2)cc1
Potency [1]: > 11.4 µM (inactive) | activity change, negative = inhibition [2]: 7.88% (inactive) | activity change, negative = inhibition [3]: 6.29% (inactive) | activity, negative = inhibition [4]: -3.83% (inactive) | Potency [5]: > 46 µM (inactive) | Potency [6]: inactive | Potency [7]: inactive | activity change, negative = inhibition [9]: 5.62% (inactive) | max response [9, 15]: 12.7% | max response [9, 16]: 23% | outcome [10]: inactive
